Assay results published in PubChem BioAssay.

Columns and labels:
[1] = test system: Botulinum neurotoxin type F light chain protease (Clostridium botulinum); assay: Clostridium botulinum type F light chain protease inhibitors, microsphere substrate cleavage, validation (AID 588459); conditions: multiplex microsphere protease substrate cleavage assay, flow cytometry; at 10 µM; stronger effect = higher value
[2] = target: Botulinum neurotoxin type A (Clostridium botulinum) (UniProt P0DPI0); assay: BoNT/A light chain protease inhibitors, biochemical, multiplex microsphere flow cytometry, validation set (AID 588460); conditions: at 10 µM, stronger effect = higher value
[3] = target: Lethal factor (Bacillus anthracis) (UniProt P15917); assay: Bacillus anthracis lethal factor inhibition, microsphere flow cytometry protease assay, validation at 10 µM (AID 588461); conditions: multiplex microsphere protease cleavage assay, stronger effect = higher value

Measured: inhibition

Sequence of Botulinum neurotoxin type A (Clostridium botulinum) (P0DPI0 whole entry, looked up): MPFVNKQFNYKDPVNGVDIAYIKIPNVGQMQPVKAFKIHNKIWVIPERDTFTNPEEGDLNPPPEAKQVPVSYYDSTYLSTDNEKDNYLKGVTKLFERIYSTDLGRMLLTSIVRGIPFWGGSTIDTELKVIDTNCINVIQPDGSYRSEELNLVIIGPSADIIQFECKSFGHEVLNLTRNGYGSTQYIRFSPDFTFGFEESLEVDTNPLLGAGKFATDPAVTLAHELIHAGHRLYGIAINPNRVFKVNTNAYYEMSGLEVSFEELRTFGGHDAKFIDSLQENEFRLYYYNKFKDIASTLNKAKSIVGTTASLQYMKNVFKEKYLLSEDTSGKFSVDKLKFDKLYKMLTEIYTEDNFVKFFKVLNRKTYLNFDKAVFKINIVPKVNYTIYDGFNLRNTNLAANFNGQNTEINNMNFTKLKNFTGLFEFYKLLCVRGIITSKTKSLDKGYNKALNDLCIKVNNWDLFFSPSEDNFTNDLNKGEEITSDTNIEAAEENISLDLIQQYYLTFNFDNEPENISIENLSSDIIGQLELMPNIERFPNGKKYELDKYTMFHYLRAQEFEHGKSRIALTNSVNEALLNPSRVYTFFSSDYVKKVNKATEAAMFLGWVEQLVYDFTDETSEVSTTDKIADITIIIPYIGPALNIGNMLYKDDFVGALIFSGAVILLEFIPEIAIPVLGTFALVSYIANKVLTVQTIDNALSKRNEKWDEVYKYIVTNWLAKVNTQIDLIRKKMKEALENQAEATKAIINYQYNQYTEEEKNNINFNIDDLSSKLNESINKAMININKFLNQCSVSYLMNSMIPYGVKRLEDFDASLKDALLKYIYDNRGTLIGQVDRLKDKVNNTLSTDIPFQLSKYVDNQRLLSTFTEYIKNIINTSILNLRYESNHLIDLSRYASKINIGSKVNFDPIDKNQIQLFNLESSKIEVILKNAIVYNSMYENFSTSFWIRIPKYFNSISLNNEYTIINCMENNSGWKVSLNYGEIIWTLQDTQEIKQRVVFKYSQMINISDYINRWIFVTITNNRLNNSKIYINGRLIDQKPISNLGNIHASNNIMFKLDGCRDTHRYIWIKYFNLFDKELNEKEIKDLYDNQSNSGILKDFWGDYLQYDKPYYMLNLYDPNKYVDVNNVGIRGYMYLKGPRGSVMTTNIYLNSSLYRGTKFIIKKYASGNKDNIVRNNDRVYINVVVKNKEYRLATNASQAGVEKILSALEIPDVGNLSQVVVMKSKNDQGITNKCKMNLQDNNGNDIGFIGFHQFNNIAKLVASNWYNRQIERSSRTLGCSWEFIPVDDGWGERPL
Sequence of Lethal factor (Bacillus anthracis) (P15917 whole entry, looked up): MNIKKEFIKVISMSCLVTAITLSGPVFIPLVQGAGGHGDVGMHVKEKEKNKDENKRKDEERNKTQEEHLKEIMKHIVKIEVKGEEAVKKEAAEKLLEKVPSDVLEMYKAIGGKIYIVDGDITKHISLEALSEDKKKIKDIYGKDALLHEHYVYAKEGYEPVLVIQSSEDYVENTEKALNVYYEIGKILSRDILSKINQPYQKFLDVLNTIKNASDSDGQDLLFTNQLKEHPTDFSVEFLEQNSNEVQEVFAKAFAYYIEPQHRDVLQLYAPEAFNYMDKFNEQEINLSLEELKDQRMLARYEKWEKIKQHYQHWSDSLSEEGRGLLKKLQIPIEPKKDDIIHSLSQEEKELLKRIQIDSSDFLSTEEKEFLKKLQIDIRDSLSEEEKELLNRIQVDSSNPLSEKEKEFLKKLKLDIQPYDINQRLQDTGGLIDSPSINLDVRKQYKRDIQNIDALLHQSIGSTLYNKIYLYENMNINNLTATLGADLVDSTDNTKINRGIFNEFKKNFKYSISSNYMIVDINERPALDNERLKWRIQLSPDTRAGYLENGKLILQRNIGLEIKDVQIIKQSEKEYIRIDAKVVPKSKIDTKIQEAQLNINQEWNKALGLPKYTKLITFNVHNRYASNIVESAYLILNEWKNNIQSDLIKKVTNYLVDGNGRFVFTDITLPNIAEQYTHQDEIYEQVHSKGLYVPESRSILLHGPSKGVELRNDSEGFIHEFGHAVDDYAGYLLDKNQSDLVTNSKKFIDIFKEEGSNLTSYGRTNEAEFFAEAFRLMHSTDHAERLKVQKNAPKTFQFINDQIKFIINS

CCOC(=O)C(Cc1cc(C(C)=O)ccc1OC(C)C)C(=O)OCC
inactive: [1] 0.4% | [2] -0.1% | [3] -1.9%

CCCOc1ccc(-c2cc(C(=O)NCC3CCCO3)c3ccccc3n2)cc1 (stereo not given)
inactive: [1] -0.2% | [2] -0.7% | [3] -5.1%

CCO/C([O-])=N/c1c[n+](N2CCOCC2)no1
inactive: [1] 0.3% | [2] 0.5% | [3] -5.4%

COc1ccccc1-c1ccc(/C=C2/C=C(CC(C)C)OC2=O)o1
inactive: [1] 4.8% | [2] 1.7% | [3] 7.1%

C[C@]12CC[C@@H]3c4ccc(OS(=O)(=O)O)cc4CC[C@H]3[C@@H]1CCC2=O
inactive: [1] -0.1% | [2] -0.2% | [3] -0.2%

COc1cc(C(=O)N/C(=C\c2cn(C)c3ccccc23)C(=O)NCCCO)cc(OC)c1OC
inactive: [1] 2% | [2] -1.2% | [3] -2.5%

O=c1c2ccccc2nc2n1-c1ccccc1CCC2
inactive: [1] 3.5% | [2] 0.6% | [3] 12.2%

CCOCCCNCc1cn(-c2ccc(F)cc2F)nc1-c1ccccc1C
inactive: [1] -0.4% | [2] -1.9% | [3] -0.3%

COc1ccc(C2CC(c3c(O)cc(C)oc3=O)=NCCS2)c(OC)c1 (stereo not given)
inactive: [1] 4.5% | [2] 2% | [3] 4.3%

COc1ccc(-n2cc(CNCc3cccnc3)c(-c3cccc(F)c3)n2)cc1
inactive: [1] -3.6% | [2] -0.7% | [3] -8.2%
